This is an account of results in PubChem BioAssay (NCI).

Some test systems named below: SK-MEL-2 melanoma; EKVX NSCLC; SN12C renal; UO-31 renal; TK-10 renal; ACHN renal; A498 renal; CCRF-CEM leukemia; MOLT-4 leukemia; SR leukemia; RPMI-8226 leukemia; OVCAR-8 ovarian; OVCAR-5 ovarian; OVCAR-4 ovarian; SK-OV-3 ovarian; IGROV1 ovarian; OVCAR-3 ovarian; HS 578T breast; NCI/ADR-RES ovarian.
Common to all, as to experiment: NCI-60 one-dose screen, 48 h (100 = growth as untreated, 0 = no growth, -100 = all killed)
Holding throughout (settings): 10 µM

About 83,000 compounds went through this panel and 20% of them were active in at least one assay; those are over-represented in the sample as a whole.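 Each cell line was grown in a 96-well plate and treated with one concentration of compound for 48 hours. Values below 10 were considered active.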 Unmarked numbers belong to inactive results. The source made the active and inactive calls.

`COc1cc(C(=O)n2nc(-c3cc(OC)c(OC)c(OC)c3)nc2N)cc(OC)c1OC`: the growth in the test with SK-MEL-2 melanoma was 91.2%; in the test with EKVX NSCLC it was 90.6%; with SN12C renal it was 109%; in the test on UO-31 renal it was 83.2%; in the test on TK-10 renal, 98.1%; with ACHN renal, 95.8%. The growth was 77.6% in the test on A498 renal; 96.7% in the test with CCRF-CEM leukemia; 81.5% in the test with MOLT-4 leukemia; 73.5% with SR leukemia; 92.4% with RPMI-8226 leukemia; 102% with OVCAR-8 ovarian. In addition, the growth is 97% with OVCAR-5 ovarian; 94.5% in the test with OVCAR-4 ovarian; 87.5% with SK-OV-3 ovarian; 105% in the test on IGROV1 ovarian; 101% in the test on OVCAR-3 ovarian; 103% in the test with HS 578T breast. In the test on NCI/ADR-RES ovarian, the growth was 99.2%.

Take `COc1cc(-c2nn(-c3cccc(NC(=O)NCCNC(=O)c4cccc(C(F)(F)F)c4)c3)cc2-c2ccncc2)ccc1Cl`: the growth in the test on SK-MEL-2 melanoma was 21.5%; with EKVX NSCLC it was 60.1%; with SN12C renal, 75.2%; in the test on UO-31 renal, 62.1%; in the test on TK-10 renal it was 90%; with ACHN renal, 48.4%. The growth was 33% in the test on A498 renal; 20.6% in the test with CCRF-CEM leukemia; 27.3% in the test on MOLT-4 leukemia; 10.4% with SR leukemia; 21.4% in the test on RPMI-8226 leukemia; 44.1% in the test with OVCAR-8 ovarian. The growth was 85.1% in the test on OVCAR-5 ovarian; 49.4% in the test on OVCAR-4 ovarian; 49.9% with SK-OV-3 ovarian; 57.3% in the test with IGROV1 ovarian; 16.2% in the test on OVCAR-3 ovarian; 24.1% in the test with HS 578T breast. The growth with NCI/ADR-RES ovarian was 80.3%.

Take `O=C1c2ccccc2C(=O)c2c1ccc(C(Br)Br)c2[N+](=O)[O-]`: the growth in the test with SK-MEL-2 melanoma is 77.5%; with EKVX NSCLC it was 46.8%; with SN12C renal, 34.4%; in the test with UO-31 renal, 50.6%; in the test on TK-10 renal it was 73.2%; with ACHN renal, -16.1% (active). Besides, the growth is 26.6% with A498 renal; -43.4% (active) in the test on CCRF-CEM leukemia; -45.5% (active) with MOLT-4 leukemia; -32% (active) in the test on SR leukemia; -7.34% (active) with RPMI-8226 leukemia; 43.1% in the test on OVCAR-8 ovarian. Moreover, the growth in the test with OVCAR-5 ovarian is 49.7%; with OVCAR-4 ovarian, -23.9% (active); with SK-OV-3 ovarian it was 88.1%; in the test on IGROV1 ovarian, -55% (active); with OVCAR-3 ovarian it was -84% (active); with HS 578T breast it was 103%. For the same compound, the growth with NCI/ADR-RES ovarian is 50.3%.

For the compound `CCOC(=O)c1cc(C(=O)c2ccc(OC)c(OC)c2)n2c1ccc1ccc3cccnc3c12`, the growth in the test with SK-MEL-2 melanoma is 19%; with EKVX NSCLC, 78.6%; in the test on SN12C renal it was 62.1%; in the test with UO-31 renal it was 44%; with TK-10 renal, 70.5%; with ACHN renal, 47.4%. The growth is -5.4% (active) in the test with A498 renal; 19.9% in the test with CCRF-CEM leukemia; 33.8% in the test with MOLT-4 leukemia; 23.1% in the test with SR leukemia; 5.4% (active) in the test on RPMI-8226 leukemia; 29% with OVCAR-8 ovarian. The growth was 79.7% in the test with OVCAR-5 ovarian; 59.2% with OVCAR-4 ovarian; 17.8% with SK-OV-3 ovarian; 46% in the test on IGROV1 ovarian; 10.3% with OVCAR-3 ovarian; 25% in the test on HS 578T breast. Also, the growth in the test with NCI/ADR-RES ovarian was 21.6%.

Take `CCOC(=O)c1cc(C(=O)c2ccc(OC)c(OC)c2)n2ccncc12`: the growth with SK-MEL-2 melanoma is 96%; with EKVX NSCLC, 106%; with SN12C renal, 102%; in the test on UO-31 renal it was 71.3%; in the test on TK-10 renal, 123%; with ACHN renal it was 88.1%. The growth is 94.6% with A498 renal; 101% in the test on CCRF-CEM leukemia; 94.2% in the test on MOLT-4 leukemia; 78.5% with SR leukemia; 88.3% with RPMI-8226 leukemia; 94.9% in the test with OVCAR-8 ovarian. Further, the growth in the test on OVCAR-5 ovarian is 124%; with OVCAR-4 ovarian it was 104%; in the test on SK-OV-3 ovarian it was 64.2%; in the test with IGROV1 ovarian, 102%; in the test with OVCAR-3 ovarian it was 108%; in the test on HS 578T breast, 102%. In addition, in the test with NCI/ADR-RES ovarian, the growth was 96.9%.

Take `COc1cc(-c2nn(-c3cccc(NC(=O)CN4CCOCC4)c3)cc2-c2cccnc2)ccc1Cl`: the growth with SK-MEL-2 melanoma is 82.1%; with EKVX NSCLC it was 95.8%; in the test with SN12C renal it was 85.4%; in the test with UO-31 renal, 68.6%; with TK-10 renal, 125%; in the test with ACHN renal it was 87.6%. The growth in the test on A498 renal is 93.3%; with CCRF-CEM leukemia it was 70.9%; in the test on MOLT-4 leukemia, 74.3%; in the test with SR leukemia, 37.3%; in the test on RPMI-8226 leukemia, 60.5%; in the test with OVCAR-8 ovarian, 76.4%. Moreover, the growth in the test on OVCAR-5 ovarian was 108%; in the test with OVCAR-4 ovarian, 101%; with SK-OV-3 ovarian it was 95.8%; in the test on IGROV1 ovarian, 79.6%; in the test with OVCAR-3 ovarian, 77.2%; in the test with NCI/ADR-RES ovarian, 59%.

For the compound `COc1cc(-c2nn(-c3cccc(NC(=O)CCNc4ccc(N5CCOCC5)cc4)c3)cc2-c2ccncc2)ccc1Cl`, the growth in the test on SK-MEL-2 melanoma is 10.3%; in the test on EKVX NSCLC, 39.4%; with SN12C renal it was 27.6%; in the test on UO-31 renal, 27.3%; in the test on TK-10 renal, 24.7%; with ACHN renal it was 15.8%. For the same compound, the growth in the test on A498 renal is 18.3%; in the test with CCRF-CEM leukemia, 10.9%; with MOLT-4 leukemia, 3.1% (active); in the test on SR leukemia, 5.07% (active); in the test on RPMI-8226 leukemia, 15.5%; in the test on OVCAR-8 ovarian, 7.74% (active). Further, the growth with OVCAR-5 ovarian was 49%; with OVCAR-4 ovarian it was 26%; in the test on SK-OV-3 ovarian, 34.7%; in the test with IGROV1 ovarian it was 27.3%; in the test with OVCAR-3 ovarian, 14.1%; with HS 578T breast, 29.7%. In addition, in the test on NCI/ADR-RES ovarian, the growth is 36%.

Consider `CCOC(=O)c1cc(C(=O)c2ccc(Cl)cc2)n2ccc(-c3cc[n+](CC(=O)c4ccc(OC)cc4)cc3)cc12`, for which the growth with SK-MEL-2 melanoma was 97.6%; in the test with EKVX NSCLC, 96.4%; in the test on SN12C renal, 102%; with UO-31 renal it was 73.5%; in the test with TK-10 renal, 124%; with ACHN renal, 96.4%. The growth in the test on A498 renal is 73.9%; in the test on CCRF-CEM leukemia, -3.14% (active); with MOLT-4 leukemia, 11.1%; in the test with SR leukemia, -27.2% (active); with RPMI-8226 leukemia, 23.4%; in the test with OVCAR-8 ovarian, 76.7%. The growth was 112% with OVCAR-5 ovarian; 29.7% in the test with OVCAR-4 ovarian; 91.1% in the test with SK-OV-3 ovarian; 93.2% in the test on IGROV1 ovarian; 37.4% in the test on OVCAR-3 ovarian; 83.2% in the test with HS 578T breast. The growth in the test on NCI/ADR-RES ovarian was 88.8%.
